Numbering of substitutions follows the chain as printed.
T1: FBXL12, Q9NXK8
T1 chain: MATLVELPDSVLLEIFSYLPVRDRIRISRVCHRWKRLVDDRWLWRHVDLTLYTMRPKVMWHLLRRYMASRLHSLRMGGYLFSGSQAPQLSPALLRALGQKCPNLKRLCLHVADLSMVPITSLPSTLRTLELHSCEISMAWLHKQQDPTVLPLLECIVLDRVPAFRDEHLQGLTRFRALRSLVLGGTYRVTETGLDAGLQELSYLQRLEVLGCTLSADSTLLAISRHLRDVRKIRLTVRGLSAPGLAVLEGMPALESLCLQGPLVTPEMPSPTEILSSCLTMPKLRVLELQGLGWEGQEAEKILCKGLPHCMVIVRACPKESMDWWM

B1: GBRAPL2_0_7192 (protein)
chain: YEERLEEISKLPIEEFAKEAVRIVEEAAKDPSLSLEELEEIALRAIRLLYEKVKEEKTEEAEDIYVEAADRIREILKKIDPNLAAYVATEAGALLYEWES
B2: GBRAPL2_0_7189 (protein)
chain: LEERLEAARELSIEEAAEELLRLIREAVEDPSFSLEEIEELARRAVEVLVEIVRRENTEEAEEIAAETADEMREILLEIDPNLAADVETEFYSELLEIEE
B3: FBXL12_hotspot_77_91 (protein)
chain: MKTVTIRVSFPAVPPEEAEALRERALRAMETALEIARGLKAAHPDVKIVIVLRIEGNPEVAREVAERAVREAHELGIEFRDESAPEVRAAAEALLAALAA
B4: GBRAPL2_0_7188 (protein)
chain: VEERIKEAEKLSIEEASKKFIEIIKEVVEDPSYSLEEIEEIALRIMKALTKIVKKENTEEAEKIYAETADKIREILSKVDPNIANYIETEAYSELLEIEE
B5: GBRAPL2_0_7196 (protein)
chain: YLERIEKMKKLSPEEAYKEAKKLVEELAKDESISPEELEKILEAILEMMAEFVKKTKKEEMEKKFDEIADLAVEAAAKKDPNLAAYIASYAGSLRVEVES
B6: GBRAPL2_0_7205 (protein)
chain: YEEEIEKAKELSPEELFKALKELVKKLKEDDSISLEELEEILLRILELAAEKVKEVKTEEAEEAFDELVELAVEAMKKRDPNMANYIETYGGSLLYEIES
B7: FBXL12_hotspot_109_6 (protein)
chain: MRVILSALGTEPELAERTFEATVTIAEGLLAAGHEVRVVLVAVEENREVAEAAAARLRALGAEVRLVVEETPEAAREAHERLLAEAEEELDREEEERERA
B8: GBRAPL2_0_7202 (protein)
chain: YLEEIEKAKELSPEELFKKLKELVEKLAEDDSISPEEKEEILLKIVELAAEKVKETKTEEDEKKFEEIVELAVKVAEKIDPNLAAYIRTHAGSLLYENES
B9: GBRAPL2_0_7187 (protein)
chain: YRKEIEEAKKLSIEEAAEKFIKLVKEAVEDPSFSKEEIEELALEIVDTLVEIVKKENTEEAEDIYAETIREIREILEKVDPNLAAYVETEGFSKLLEIEE
B10: FBXL12_hotspot_78_95 (protein)
chain: MRVLRIVIPADLPPDPEQRQRGIEYQAQAAIEAVRAGWEVVIEAADTPEAKRAALEILRRTLAETGDPERIRSPEGENAREILARLEAELAAEEAAAAAA
B11: FBXL12_hotspot_77_92 (protein)
chain: MSHLEIVVSQPATPPERREEALARARHTARYAAEIARGAKERQPELRITLVVRSEADPETTRALVRILAETAKELGVELVVEVAPENEAVAREVLAELGL
B12: GBRAPL2_0_7191 (protein)
chain: YEEELKKISELPIEEFAKRGVELVERAAKDPSLTLEELEELAERVIELLIEKVKEEKTEEAEEIYVEAADRIREILLKIDPNLAADVATEAGAGLYEIES
B13: GBRAPL2_0_7195 (protein)
chain: VEEEIERISELPIEEAAEEGVRLVERVVADPSFTDEEKVEVALRVVDILAKKVKEEKTEEAEDIYVEALDEIRKLLLSVGPELANYVYAEGGSELMEIES
B14: FBXL12_hotspot_69_90 (protein)
chain: MIEVKASKESVDYVAELMKSALELAKKYLKEGDYENLLKAAEILIGAARAIKEYKPEEAAKLLEELIKVLKEAGTPEAKELAKEAEKVLEEIKKIIKERE
B15: GBRAPL2_0_7193 (protein)
chain: IEERIEKMKELSIEEAVKEGIEIVEEVMKDPSFTDEEKVEIAERVVDIVAEKAKEEKTEEALDLAVEFARKVREILEKISPEDAAYVETRMGAELMEIES
B16: GBRAPL2_0_7197 (protein)
chain: YLKEIEEMKKLSPEEAFEKAKELVKKLAEDKTISPEELEKILEAILELAAEIVKKTKEEKMEEKFDELADLAVKAAAKKDPNLAAYIASYAGSLRYEVES
B17: FBXL12_hotspot_78_94 (protein)
chain: MRKLVITIPEPVTPDEEARRRGVEYQAQAAIEALKAGWEVVISHADTPEAKRAALEILEKAVAETGDKEKIKSADGKNADEMLAELKAELAEEEARRAAA
B18: GBRAPL2_0_7206 (protein)
chain: YEAEIEAAKKLTPEEAFKKLKELVKKLAKDTSLSKEELEKILEAIIDLAYEIYKKEKTEEAEEAFDEIVDLAVEAAAKRDPNLAAYIATYGGSKIMEAES
B19: GBRAPL2_0_7194 (protein)
chain: IEERIEELKKLSIEEAVKEGIRLVKEVKEDESFSKEEIVEIAERVAKIVAEKAKEEKTEEALDLAWKFADEVREILKEIDPNDAAYVESEIGSELMEIES
B20: GBRAPL2_0_7201 (protein)
chain: YLEEIEKAKKLSPEEAFKKLKELVKKLAEDDSISLEELEEILEKILKLAAEKVKKTKKEEDLEKFEEIVDLATEAAAKRDPLLAAYIDTYGGSLLIEVEE
B21: GBRAPL2_0_7204 (protein)
chain: YLEKIEKAKSLSPKELFEALKKLVKELAKDKSVSPEEKEEILEAIIKLAAERVKETKTEEDEKAFEEIVKEAVKVAEKIDPNLAAYVRTYAGSLLYEIES
B22: FBXL12_hotspot_69_88 (protein)
chain: MIEVRVSESSVEYALELGRAAVEKLEEAVKNGDWETAERLVDLIISIAEAIAELRPEEAIELLERAAKILKKDDSEKAKELLEKVEKKIKELKKKAKELK
B23: FBXL12_hotspot_109_5 (protein)
chain: MTVLLVARATTPEAARRTGETALAIARGLRAAGHEVIAVIVTLEEAREIAEATAAELRALGAEVRLRTAATPEEVERAYAELRAEALARLDAREAAAAAA
B24: GBRAPL2_0_7198 (protein)
chain: YLERIEKAKELSPEETFKALKEIVKELAEDDSISLEELEEILEKIVELAAEKVKETKKEEDLEKFDEIVDLATEAAAKRDPNLAAYIDTYGGSLLIEVEE
B25: GBRAPL2_0_7200 (protein)
chain: B20 chain with K10E, K26E, L46I, K47E, K55E, K58S, E63K, E66D
B26: GBRAPL2_0_7190 (protein)
chain: YEEELEEISKLPIEEFAERGVELVERAVADPSLSLEELEELALRVIRLLYEKVKEEKTEEAEDIYVEAADRIAAILAAVDPRLAAYVATEAGSLLYEWES
B27: FBXL12_hotspot_81_96 (protein)
chain: ATRELRITLQFTADDTEEEIIRRGRYHLELMYEAAKAGWEIASVTLDEAALEKSLTPERQALARRVTAILQEAAAEFRAARDAPDSVFDAILAEALARLA
B28: FBXL12_hotspot_78_93 (protein)
chain: MRTLVISIPAFVSPDAAARARGIAYQAAAAIEALRAGWEVVISHADTPEAKRAALTILERAVAETGDEARIRSEEGRGAREILAELRAALAAEDEAAAAA
B29: GBRAPL2_0_7199 (protein)
chain: YLEEIEKAKELSPEEAFEKLEKLVKELAEDDSISLEELEEILEAIIELAAEKVKETKREEDLEKFDRIVDLAAEAAAKRDPNLAAYIRTYGGSLLIEVEE
B30: FBXL12_hotspot_69_89 (protein)
chain: MIEVRASESSIEYVKELAESALKLAKKALKEKDLETLLKLAEILISAAREIAKYEPEYALELLKELLKLLKEAKTEEAEKAAKEAEKAIKEIKKLIEERK
B31: FBXL12_hotspot_69_87 (protein)
chain: EFTVIVRDVSVEYALALAEAALERAEEALAAGDREAFLRLARVALAAIENILEEDPERALELAERLAELLERADDPRFEPLLERARELIERARRLLEERR
B32: GBRAPL2_0_7203 (protein)
chain: YLEEIEKAKSLSPEELFKKLKELVKKLAEDKSISPEEKEEILEAIIKLAGEKVKETKTEETEKQFDEIVELAVEVAEKIDPNLAAYIRTLAGSLLYENES

Molecular target: GABARAPL2, P60520
Sequence (P60520 whole entry, the tested form may be a part): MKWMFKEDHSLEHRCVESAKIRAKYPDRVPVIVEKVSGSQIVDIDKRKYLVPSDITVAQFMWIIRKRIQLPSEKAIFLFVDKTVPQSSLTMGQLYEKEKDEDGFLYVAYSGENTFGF
Test: median log2 fold change of GCK-ALFA target abundance (FLAG IP / Myc IP barcode read proportion) (log2 ratio); each designed protein is fused to an ALFA-tag nanobody in HEK293 cells to bring the named protein to FLAG-tagged glucokinase (GCK); Myc marks an untargeted standard; higher = target protein stabilised (more abundant)
Details: target protein: 3xFLAG-MCP-GCK-ALFA reporter; HEK293 landing pad (RPLP)
In short: (§1)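 An ALFA-nanobody-fused binder library was recombined into HEK293 landing-pad cells and induced with 2 μg mL^−1 doxycycline. Cells were transfected with a plasmid expressing a FLAG-tagged target and a Myc-tagged standard. After 48 h, lysates underwent anti-FLAG and anti-Myc immunoprecipitation, and circular RNA barcodes were reverse transcribed, amplified and sequenced. Target abundance is the per-binder median log2 ratio of FLAG to Myc barcode read proportions. Barcodes needed ≥10^−7 proportion in both replicates, binders ≥3 barcodes per replicate, and a 10^−6 pseudocount was added; the two replicates were pooled.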

Binder	median log2 fold change
B1	-0.305
B2	-0.521
B4	-0.00159
B5	0.192
B6	0.126
B8	0.0999
B9	0.0199
B12	0.23
B13	0.163
B15	0.33
B16	0.245
B18	0.12
B19	0.238
B20	0.0418
B21	0.0789
B24	0.104
B25	0.104
B26	-0.38
B29	0.196
B32	0.0798

Molecular target: T1, FBXL12, Q9NXK8
Test: as above
Details: target protein: 3xFLAG-MCP-GCK-ALFA reporter; HEK293 landing pad (RPLP)
In short: as §1

Binder	median log2 fold change
B3	-0.734
B7	0.11
B10	-0.49
B11	0.051
B14	-0.0708
B17	0.319
B22	-0.107
B23	-0.531
B27	0.19
B28	-0.726
B30	0.238
B31	-0.369

— the supplement of paper PMC12632987
